In PubChem BioAssay:

Experiment: caspase-8 TRAIL sensitization, hit retest, confirmation, cell-based, NB7+caspase-8, with/without TRAIL, luminescence panel (AID 651596)
Conditions: NB7 neuroblastoma + caspase-8, without TRAIL, luminescence viability, without TRAIL, mean of runs, at 10 µM
`Nc1nc(Nc2ccccc2)nc2ccccc12` gave an activity of 61.3%. `C/C(=N\NC(=O)c1nn(C)c(C)c1Br)c1cccc(NC(=O)c2ccc(F)cc2)c1` showed an activity of 50.5%. With `Cc1cccc(N2CCN(C(=S)Nc3ccc4nc(N5CCN(C)CC5)cc(C)c4c3)CC2C)c1` (stereo not given) the activity was 98%. With `CCc1ccc(/C=N/Nc2ncnc3nc[nH]c23)cc1` the activity was 41.7%. For `COc1ccc(/C(N)=N/OC(=O)c2c(-c3ccccc3Cl)noc2C)cc1OC`, the activity was 98.8%.
